Experimental data as given in PubChem BioAssay AID504329 (Southern Research Specialized Biocontainment Screening …, 2011).
Screen size: about 340,000 compounds; about 1,000 (0.29%) were called active. No stated cut-off is given here; in the data, inconclusive means inhibition above about 27% without an active follow-up result; inactive means below that. The list is a sample of the results. Potency and affinity values are given separately.

assay: H1N1 influenza NS1A inhibitors, functional cell based assay (AID 504329); settings: percent inhibition, at 12.5 µM, hits give high values

| Structure (SMILES) | inhibition |
| --- | --- |
| CCOC(=O)CC(NC(=O)c1cc2cccc(OC)c2oc1=O)c1ccc(OC)cc1 (configuration not stated) | -20.4% (inactive) |
| COc1ccc(-n2c(=O)c3ccccc3n(CC(=O)NC3CCCCC3)c2=O)cc1OC | 10.9% (inactive) |
| O=S(=O)(c1ccc(Cl)cc1)N1CCCC1c1cccnc1 (configuration not stated) | -6.92% (inactive) |
| COc1ccc(CNC(=O)C(OC(=O)c2ccco2)c2ccccc2F)cc1 (configuration not stated) | 4.89% (inactive) |
| COc1cc(C(=O)NCc2nnc(SCC(=O)N3CCCCCC3)o2)cc(OC)c1OC | 0.67% (inactive) |
| CC[C@@]1(C(=O)OC)N[C@H](CN(C)S(=O)(=O)c2ccc(C(C)(C)C)cc2)[C@@H]2C(=O)N(Cc3ccccc3)C(=O)[C@@H]21 | -9.1% (inactive) |
| Cc1ccc(Nc2nc(N)nc(-c3oc4ccccc4c3C)n2)cc1 | -6.47% (inactive) |
| COc1cc(/C=N/NC(=O)C(=O)Nc2ccccn2)ccc1O | -6.98% (inactive) |
| O=C(NCc1ccccn1)C(=O)N/N=C/c1ccc2c(c1)OCO2 | -4.91% (inactive) |
| O=C(Nc1ccccn1)C(=O)Nc1ccccn1 | -1.25% (inactive) |
| Cc1cc(/C=N/NC(=O)C(=O)NCc2ccccn2)c(C)n1-c1ccccc1 | -2.44% (inactive) |
| COc1ccc(-c2c(C)nc3c(-c4ccc(F)cc4)cnn3c2N)cc1 | -14.5% (inactive) |
| COc1cc(C(=O)NC2=NCCS2)ccc1OCc1c(C)noc1C | -1.34% (inactive) |
| O=C(CNC(=O)c1cccc(N2C(=O)c3ccccc3C2=O)c1)Nc1ccc(F)c(F)c1 | -11.5% (inactive) |
| Cc1c(O)c(CN2CCCC2)cc2c1oc(=O)c1ccccc12 | -0.95% (inactive) |
| COc1cc(Br)cc(CN2CCN(C)CC2)c1O | 2.34% (inactive) |
| COc1cc(Br)cc(CN2CCN(c3ncccn3)CC2)c1O | -10.6% (inactive) |
| COc1cccc(C(=O)Oc2c(CN3CCOCC3)cc(Cl)c3cccnc23)c1 | 4.96% (inactive) |
| Cc1ccc2c(c1)N(CCC(=O)NC1CC1)C(=O)C(C)O2 (configuration not stated) | -4.26% (inactive) |
| COC(=O)c1cc(NC(=S)Nc2cc(Cl)cc(Cl)c2)cc(C(=O)OC)c1 | -5.67% (inactive) |
| CN(Cc1ccc(F)cc1)C(=O)c1ccc(NC(=O)CC2SC(N3CCCC3)=NC2=O)cc1 (configuration not stated) | 9.52% (inactive) |

| Structure (SMILES) | inhibition |
| --- | --- |
| Cc1ccc(OCc2nnc(SCC(=O)Nc3ncc(C)s3)o2)cc1 | -2.25% (inactive) |
| CCCC(=O)Nc1ccc(NC(=O)c2cccs2)cn1 | 20.7% (inactive) |
| CN(C)c1ccc(CCc2ccc(N)cc2)cc1 | 14.3% (inactive) |
| CN(C)c1ccc(CN(C)C2CCCCC2)cc1 | -7.34% (inactive) |
| CCN(Cc1ccccc1)c1ccccc1 | -3.09% (inactive) |
| NC(N)=N/N=C/c1ccc(N(c2ccccc2)c2ccccc2)cc1 | -36.1% (inactive) |
| Cc1ccc(C)c(NC(=S)N(CCN(C)C)C(C)c2ccccn2)c1 (configuration not stated) | 4.89% (inactive) |
| Cc1cccc(C)c1NC(=S)N(CCN(C)C)C(C)c1ccccn1 (configuration not stated) | 10.7% (inactive) |
| Cc1cc(=O)[nH]c(SCC(=O)Nc2ccc(C)c(S(=O)(=O)N3CCCCC3)c2)n1 | 14% (inactive) |
| O=C(CNC(=O)c1ccco1)Nc1ccc2c(c1)OCCO2 | 5.25% (inactive) |
| COc1ccc(/C=C/C(=O)NC(=S)NNC(=O)c2c(-c3ccccc3)noc2C)cc1 | -5.37% (inactive) |
| Cc1[nH]c(=S)[nH]c(=O)c1CCOc1ccccc1 | 21.1% (inactive) |
| O=C(N/N=C/c1cc(Cl)cc([N+](=O)[O-])c1O)c1cccc(S(=O)(=O)N2CCOCC2)c1 | 13% (inactive) |
| NNC(=S)Nc1ccc(S(=O)(=O)N2CCOCC2)cc1 | -2.99% (inactive) |
| O=S(=O)(c1ccc(NC(=S)N/N=C/c2ccc(O)c(O)c2)cc1)N1CCOCC1 | 7.64% (inactive) |
| O=S(=O)(c1ccc(NC(=S)Nc2ccccc2)cc1)N1CCOCC1 | 1.71% (inactive) |
| Cc1sc2ncnc(OCC(=O)NC(C)C(C)C)c2c1C (configuration not stated) | 11.9% (inactive) |
| N/C(=N\[N+](=O)[O-])N1CCN(C(=O)OC2CCCC2)CC1 | 0.06% (inactive) |
| CCN(CC(=O)Nc1c(F)cccc1F)C(=O)CCNC(=O)c1ccc([N+](=O)[O-])cc1 | -2.66% (inactive) |
| Cc1ccc2oc(-c3ccccc3C(=O)O)cc(=O)c2c1 | 1.72% (inactive) |
| O=C(O)c1cccc(-c2ccccc2)c1O | -26.6% (inactive) |

| Structure (SMILES) | inhibition |
| --- | --- |
| CN1CCN(C(=O)Nc2ccc([N+](=O)[O-])cc2)CC1 | 15.5% (inactive) |
| O=C(Cn1[nH]c(=O)c2ccccc2c1=O)OCC(=O)c1ccc(Br)cc1 | 5.91% (inactive) |
| O=C(CN1C(=O)c2ccccc2C1=O)OCC(=O)c1ccccc1 | -5.68% (inactive) |
| O=C(CN1C(=O)C2C3C=CC(C3)C2C1=O)OCC(=O)c1ccc(Br)cc1 (configuration not stated) | 4.57% (inactive) |
| O=C(CN1CCOc2ccccc21)NCc1ccco1 | -0.84% (inactive) |
| O=C1CN(CC(=O)N2CCCCC2)c2ccccc2O1 | 16% (inactive) |
| COc1ccc(C(=O)COC(=O)C2CC3CCCC(C2)C3=O)cc1Br (configuration not stated) | -3.01% (inactive) |
| COc1ccc(C(=O)COC(=O)Cn2nnc3ccccc32)cc1Br | 18.7% (inactive) |
| CCC1Oc2ccccc2N(CC(=O)NCc2ccco2)C1=O (configuration not stated) | -8.15% (inactive) |
| Cc1c(C)c2ccc(OCC(=O)N3CCN(c4ccccc4)CC3)cc2oc1=O | 4.8% (inactive) |
| COc1cc(C2NC(=O)NC(c3ccccc3)=C2C(C)=O)cc(Cl)c1OCC(=O)O (configuration not stated) | -2.44% (inactive) |
| CC[C@@]1(C(=O)OC)N[C@H](CN(C)S(=O)(=O)c2ccc(OC)cc2)[C@@H]2C(=O)N(C)C(=O)[C@@H]21 | -26.2% (inactive) |
| Cc1ccc(S(=O)(=O)NCC(=O)OCC(=O)NCc2ccco2)cc1 | -3.09% (inactive) |
| O=C(Nc1cccc(Cl)c1)c1cnccn1 | -1.59% (inactive) |
| O=C(CCC(=O)Nc1ccc(F)cc1)N/N=C/c1ccccc1O | -5.76% (inactive) |
| Fc1ccc(NC(=S)NN=Cc2ccccc2Cl)cc1 | -9.24% (inactive) |
| O=C(CCC(=O)Nc1ccc(F)cc1)N/N=C/c1ccc(O)cc1O | 9.41% (inactive) |
| Cc1cccc(NC(=S)N/N=C/c2cccc(O)c2)c1C | -3.84% (inactive) |
| C/C(=N\NC(=S)Nc1ccccc1C)c1ccc(O)cc1 | 10.4% (inactive) |
| Fc1ccc(NC(=S)N/N=C/c2ccc(F)c(F)c2)cc1 | 0.18% (inactive) |
